Each structure is given as a SMILES string.

The nature of the experiment: HSE-luciferase reporter activators – cell-based (AID 1611). The following applies: human cells, HSE-luciferase heat shock reporter; stronger effect = higher value. For orientation: A reporter such as luciferase makes a cellular process visible.
`NC(N)=NC(=O)c1nc(Cl)c(N)nc1N`: the fold change worked out at 0.89.
Take `CC1(C)S[C@@H]2[C@H](NC(=O)[C@H](NC(=O)N3CCNC3=O)c3ccccc3)C(=O)N2C1C(=O)O` (stereo partly specified): the fold change was determined as 0.89.
On to `CCCN(CCC)S(=O)(=O)c1ccc(C(=O)O)cc1`, for which the fold change was determined as 0.78.
As for `C#CCN(C)Cc1ccccc1`, the fold change is 1.01.
As for `CN(C)CCC=C1c2ccccc2C=Cc2ccccc21`, the figure is 0.63; as for `CCN(CC)CCOC(=O)c1ccc(N)cc1`, 0.94.

Values taken from PubChem BioAssay AID1611 (NINDS Approved Drug Screening Program, 2009).
